# The source made the active and inactive calls.
# Columns and labels:
# [1] = test system: PRMT1 (protein arginine N-methyltransferase 1); assay: PRMT1 binders on small-molecule microarrays, primary screen, biochemical, small-molecule microarray, 635 nm fluorescence (AID 1088); settings: small-molecule microarray binding, higher = more signal;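 also: binding of Prmt1 protein to compounds spotted on small-molecule microarray slides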
# [2] = yeast growth modulation, basal conditions, primary screen, YJM789 clinical isolate, OD600, 24 h (AID 1089);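 also: growth of clinical yeast isolate S. cerevisiae YJM 789 seeded 1000 cells per well; test concentration not given here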; settings: S. cerevisiae YJM789 growth, higher = more signal, called active from +8 up or from −8 down
# [3] = fission yeast growth modulation, primary screen, strain 972, OD600, 24 h, no modulator (AID 1090);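 also: basal condition with compound alone and no growth modifier present; test concentration not given here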; settings: S. pombe 972 growth, higher = more signal, called active from +8 up or from −8 down
# [4] = S. cerevisiae growth modulation with rapamycin, primary screen, strain BY4716, OD600, 96 h (AID 1091); settings: higher = more signal, called active from +8 up or from −8 down; also: test concentration not given here
# [5] = target: Torsin-1A-interacting protein 2 (Homo sapiens) (UniProt Q8NFQ8); assay: LULL1 binders on small-molecule microarray, primary screen, cell lysate, human LULL1 lysate, 635/667 nm fluorescence (AID 1092); settings: hLULL1 lysate binding, 635 nm fluorescence, higher = more signal;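 also: probe is lysate of COS7 cells overexpressing human LULL1; score merges per-feature 667 nm fluorescence with signal-to-noise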
# Sequence of Torsin-1A-interacting protein 2 (Homo sapiens) (Q8NFQ8 whole entry, looked up): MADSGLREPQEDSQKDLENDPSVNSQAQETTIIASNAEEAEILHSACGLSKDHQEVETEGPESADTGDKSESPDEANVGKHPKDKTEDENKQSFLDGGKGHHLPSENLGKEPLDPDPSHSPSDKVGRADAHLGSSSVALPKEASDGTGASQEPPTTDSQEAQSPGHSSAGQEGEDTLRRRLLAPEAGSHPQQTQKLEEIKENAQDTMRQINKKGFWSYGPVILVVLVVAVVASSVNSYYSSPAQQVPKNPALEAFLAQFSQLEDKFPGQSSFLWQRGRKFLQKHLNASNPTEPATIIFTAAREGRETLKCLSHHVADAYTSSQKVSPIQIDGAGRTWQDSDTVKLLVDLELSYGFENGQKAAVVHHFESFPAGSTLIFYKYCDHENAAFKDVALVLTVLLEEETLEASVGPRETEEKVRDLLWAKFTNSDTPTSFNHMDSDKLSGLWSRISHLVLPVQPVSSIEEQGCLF
# [6] = E. coli growth modulation, two-sided OD650, primary screen, E. coli filamentation project, strain DRC41, 24 h (AID 1093); settings: OD650, 24 h, higher = more signal, called active from +8 up or from −8 down;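 also: MC1000 strain lacking acrAB efflux and sulA so SOS filamentation is blocked; test concentration not given here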
# [7] = small-molecule microarray binders of probe aLefty2, primary screen, biochemical, biotinylated probe, 635/667 nm fluorescence (AID 1094); settings: higher = more signal;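 also: score merges spot fluorescence near 667 nm with spot signal-to-noise ratio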
# [8] = test system: Noggin (protein binding on small-molecule microarray); assay: Noggin binders on small-molecule microarray, primary screen, biochemical, 635/667 nm fluorescence (AID 1095); settings: 635 nm fluorescence, higher = more signal;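 also: score merges 667 nm feature fluorescence with signal to noise over triplicate slides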
# [9] = target: Neurogenic locus notch homolog protein 3 (Homo sapiens) (UniProt Q9UM47); assay: NOTCH3 binders on small-molecule microarray, primary screen, biochemical, 635/667 nm fluorescence (AID 1096); settings: NOTCH3 binding, 635 nm fluorescence, higher = more signal
# Sequence of Neurogenic locus notch homolog protein 3 (Homo sapiens) (Q9UM47 whole entry, looked up): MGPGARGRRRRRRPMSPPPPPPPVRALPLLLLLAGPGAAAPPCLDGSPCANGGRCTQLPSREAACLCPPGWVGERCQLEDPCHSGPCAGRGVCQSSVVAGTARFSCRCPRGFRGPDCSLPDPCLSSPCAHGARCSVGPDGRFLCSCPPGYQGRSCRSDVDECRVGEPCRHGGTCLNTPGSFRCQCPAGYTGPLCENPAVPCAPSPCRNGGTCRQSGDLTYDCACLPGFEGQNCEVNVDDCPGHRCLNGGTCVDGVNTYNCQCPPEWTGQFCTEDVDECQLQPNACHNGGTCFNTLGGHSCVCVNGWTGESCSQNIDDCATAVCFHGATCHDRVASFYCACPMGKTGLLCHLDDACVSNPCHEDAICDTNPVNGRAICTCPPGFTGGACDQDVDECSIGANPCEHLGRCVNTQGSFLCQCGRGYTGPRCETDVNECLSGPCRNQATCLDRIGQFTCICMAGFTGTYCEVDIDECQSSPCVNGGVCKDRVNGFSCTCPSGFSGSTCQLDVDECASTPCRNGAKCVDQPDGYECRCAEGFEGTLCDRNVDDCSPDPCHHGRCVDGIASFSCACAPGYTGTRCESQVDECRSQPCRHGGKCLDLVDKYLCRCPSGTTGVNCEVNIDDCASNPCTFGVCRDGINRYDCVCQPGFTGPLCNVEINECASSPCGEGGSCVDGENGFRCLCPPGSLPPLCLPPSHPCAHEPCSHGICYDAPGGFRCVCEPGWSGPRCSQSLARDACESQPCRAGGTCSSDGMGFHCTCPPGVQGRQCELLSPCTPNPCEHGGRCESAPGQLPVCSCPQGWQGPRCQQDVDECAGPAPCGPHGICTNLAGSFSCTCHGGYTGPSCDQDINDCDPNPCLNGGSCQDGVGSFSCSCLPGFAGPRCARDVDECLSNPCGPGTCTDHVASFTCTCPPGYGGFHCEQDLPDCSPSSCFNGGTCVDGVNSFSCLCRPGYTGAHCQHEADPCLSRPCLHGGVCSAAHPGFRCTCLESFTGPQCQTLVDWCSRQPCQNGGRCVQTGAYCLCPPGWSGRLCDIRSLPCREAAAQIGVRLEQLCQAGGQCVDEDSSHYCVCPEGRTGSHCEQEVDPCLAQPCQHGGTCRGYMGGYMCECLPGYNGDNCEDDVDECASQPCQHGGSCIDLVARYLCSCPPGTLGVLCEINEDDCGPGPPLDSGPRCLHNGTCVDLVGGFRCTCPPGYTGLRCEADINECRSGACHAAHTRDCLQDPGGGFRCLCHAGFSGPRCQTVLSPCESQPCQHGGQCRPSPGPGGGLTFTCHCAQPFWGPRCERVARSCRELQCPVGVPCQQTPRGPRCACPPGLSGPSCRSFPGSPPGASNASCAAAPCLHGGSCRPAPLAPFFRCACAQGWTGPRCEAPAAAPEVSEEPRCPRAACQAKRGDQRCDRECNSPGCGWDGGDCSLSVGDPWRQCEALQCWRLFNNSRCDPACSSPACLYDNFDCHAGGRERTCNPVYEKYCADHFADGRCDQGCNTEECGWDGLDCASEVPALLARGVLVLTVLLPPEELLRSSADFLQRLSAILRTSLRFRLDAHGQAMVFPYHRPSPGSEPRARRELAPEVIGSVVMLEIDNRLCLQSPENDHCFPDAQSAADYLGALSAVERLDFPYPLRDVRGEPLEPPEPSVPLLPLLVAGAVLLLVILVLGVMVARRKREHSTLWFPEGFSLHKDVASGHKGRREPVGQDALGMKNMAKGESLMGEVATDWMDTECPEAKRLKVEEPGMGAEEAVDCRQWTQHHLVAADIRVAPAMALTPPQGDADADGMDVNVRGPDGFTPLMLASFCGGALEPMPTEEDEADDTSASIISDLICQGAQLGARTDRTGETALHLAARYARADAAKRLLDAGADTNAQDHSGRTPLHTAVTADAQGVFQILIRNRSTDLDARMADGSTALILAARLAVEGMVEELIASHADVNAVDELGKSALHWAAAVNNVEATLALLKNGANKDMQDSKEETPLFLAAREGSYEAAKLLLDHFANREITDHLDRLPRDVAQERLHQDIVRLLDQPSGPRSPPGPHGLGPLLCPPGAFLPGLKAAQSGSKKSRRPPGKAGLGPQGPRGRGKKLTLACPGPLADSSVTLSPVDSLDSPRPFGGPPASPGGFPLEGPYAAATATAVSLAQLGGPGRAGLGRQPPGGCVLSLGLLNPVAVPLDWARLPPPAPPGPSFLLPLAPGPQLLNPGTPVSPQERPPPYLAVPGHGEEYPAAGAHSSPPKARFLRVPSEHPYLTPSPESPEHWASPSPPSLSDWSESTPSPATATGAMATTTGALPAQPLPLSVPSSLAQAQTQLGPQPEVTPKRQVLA
# [10] = small-molecule microarray binders of probe aEGFR, primary screen, biochemical, biotinylated probe, 635/667 nm fluorescence (AID 1097); settings: higher = more signal;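 also: probe is a biotinylated anti-EGFR antibody binding compounds printed on slides; score combines fluorescence near 667 nm and signal to noise of each spot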
# [11] = test system: Plasmodium falciparum Sir2 (PF13_0152, Sir2A); assay: pfSir2 binders on small-molecule microarrays, primary screen, biochemical, small-molecule microarray, 635 nm fluorescence (AID 1098); settings: small-molecule microarray binding, fluorescence 635 nm; higher = more signal;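 also: score merges spot fluorescence intensity with its signal-to-noise ratio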
# [12] = small-molecule microarray binders of probe aDKK1, primary screen, biochemical, biotinylated probe, 635/667 nm fluorescence (AID 1099); settings: higher = more signal;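 also: score merges 667nm spot fluorescence with signal to noise across triplicate slides; reference of the scale not given here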
# [13] = small-molecule microarray binders of probe aCHRDL2, primary screen, biochemical, biotinylated probe, 635/667 nm fluorescence (AID 1100); settings: higher = more signal
# [14] = splicing luciferase reporter signal modulators, primary screen, spliceosome inhibition project, cell-based, HEK293, splice +/- reporter (AID 1101); settings: luminescence, 24 h, higher = more signal, called active from +8 up or from −8 down;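 also: HEK293 cells carrying a splicing-competent luciferase reporter gene; test concentration not given here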
# [15] = target: Fibroblast growth factor 10 (Homo sapiens) (UniProt O15520); assay: FGF10 binders on small-molecule microarrays, primary screen, biochemical, small-molecule microarray, 635 nm fluorescence (AID 1102); settings: FGF10 binding, fluorescence 635 nm, higher = more signal
# Sequence of Fibroblast growth factor 10 (Homo sapiens) (O15520 whole entry, looked up): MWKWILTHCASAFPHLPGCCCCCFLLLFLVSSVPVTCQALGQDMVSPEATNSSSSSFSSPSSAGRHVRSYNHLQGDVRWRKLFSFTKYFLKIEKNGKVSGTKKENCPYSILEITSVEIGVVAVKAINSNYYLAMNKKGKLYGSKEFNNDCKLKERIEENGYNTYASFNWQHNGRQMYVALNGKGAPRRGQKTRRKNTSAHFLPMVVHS
# [16] = test system: glycogen synthase kinase-3 (GSK3A per assay name; protocol says GSK3B); assay: GSK3 binders on small-molecule microarrays, primary screen, biochemical, small-molecule microarray, 635 nm fluorescence, GSK3A (AID 1103); settings: small-molecule microarray binding, fluorescence 635 nm; higher = more signal; also: the record names both GSK3A and GSK3B
# [17] = target: Epidermal growth factor receptor (Homo sapiens) (UniProt P00533); assay: EGFR binders on small-molecule microarrays, primary screen, biochemical, small-molecule microarray, 635 nm fluorescence (AID 1104); settings: EGFR binding, higher = more signal;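 also: score merges 667 nm emission intensity with spot signal to noise over triplicate slides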
# Sequence of Epidermal growth factor receptor (Homo sapiens) (P00533 whole entry, looked up): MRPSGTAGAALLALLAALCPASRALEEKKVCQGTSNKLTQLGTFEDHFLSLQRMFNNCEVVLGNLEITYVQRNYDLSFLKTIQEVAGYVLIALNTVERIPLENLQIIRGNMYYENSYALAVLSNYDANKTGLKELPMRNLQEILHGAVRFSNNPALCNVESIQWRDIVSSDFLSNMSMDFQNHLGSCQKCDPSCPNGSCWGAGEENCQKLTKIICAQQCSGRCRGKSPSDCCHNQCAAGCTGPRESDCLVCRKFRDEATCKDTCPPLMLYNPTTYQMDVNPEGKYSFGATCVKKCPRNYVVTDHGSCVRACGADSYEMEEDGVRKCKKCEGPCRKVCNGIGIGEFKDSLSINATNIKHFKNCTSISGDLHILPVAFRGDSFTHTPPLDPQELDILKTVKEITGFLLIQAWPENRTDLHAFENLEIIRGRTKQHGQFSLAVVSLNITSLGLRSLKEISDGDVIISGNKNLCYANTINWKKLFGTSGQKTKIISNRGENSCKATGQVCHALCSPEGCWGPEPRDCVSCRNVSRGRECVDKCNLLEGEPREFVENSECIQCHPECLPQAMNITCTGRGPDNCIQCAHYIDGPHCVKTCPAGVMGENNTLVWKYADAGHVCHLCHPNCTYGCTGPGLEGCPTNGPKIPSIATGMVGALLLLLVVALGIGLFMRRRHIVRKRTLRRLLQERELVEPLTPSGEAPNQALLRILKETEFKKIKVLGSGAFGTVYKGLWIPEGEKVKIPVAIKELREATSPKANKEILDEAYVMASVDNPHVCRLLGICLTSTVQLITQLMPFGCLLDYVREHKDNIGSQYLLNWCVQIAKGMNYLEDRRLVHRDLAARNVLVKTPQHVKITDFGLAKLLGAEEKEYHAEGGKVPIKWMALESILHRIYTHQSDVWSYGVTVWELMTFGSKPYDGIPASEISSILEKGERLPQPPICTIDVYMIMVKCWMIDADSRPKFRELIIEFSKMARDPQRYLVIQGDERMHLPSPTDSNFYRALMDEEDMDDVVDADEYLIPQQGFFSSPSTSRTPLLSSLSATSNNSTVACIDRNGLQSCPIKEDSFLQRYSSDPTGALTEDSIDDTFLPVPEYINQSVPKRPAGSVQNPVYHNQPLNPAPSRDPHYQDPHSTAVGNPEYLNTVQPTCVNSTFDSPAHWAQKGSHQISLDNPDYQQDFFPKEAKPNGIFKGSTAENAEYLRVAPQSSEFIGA
# [18] = target: Follistatin-related protein 3 (Homo sapiens) (UniProt O95633); assay: FSTL3 binders on small-molecule microarrays, primary screen, biochemical, small-molecule microarray, 635 nm fluorescence (AID 1105); settings: FSTL3 binding, higher = more signal;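 also: score merges emission near 667 nm and signal to noise per printed spot across three slides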
# Sequence of Follistatin-related protein 3 (Homo sapiens) (O95633 whole entry, looked up): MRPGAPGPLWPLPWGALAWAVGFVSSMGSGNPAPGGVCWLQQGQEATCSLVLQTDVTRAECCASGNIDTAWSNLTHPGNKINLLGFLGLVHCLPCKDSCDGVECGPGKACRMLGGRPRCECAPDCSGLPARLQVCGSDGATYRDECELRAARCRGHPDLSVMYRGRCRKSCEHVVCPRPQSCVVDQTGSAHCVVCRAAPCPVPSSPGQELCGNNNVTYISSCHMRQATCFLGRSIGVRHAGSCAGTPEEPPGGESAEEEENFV
# [19] = target: Dickkopf-related protein 1 (Homo sapiens) (UniProt O94907); assay: DKK1 binders on small-molecule microarrays, primary screen, biochemical, small-molecule microarray, 635 nm fluorescence scan (AID 1106); settings: DKK1 binding, higher = more signal;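 also: score merges emission near 667 nm with signal to noise over three replicate slides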
# Sequence of Dickkopf-related protein 1 (Homo sapiens) (O94907 whole entry, looked up): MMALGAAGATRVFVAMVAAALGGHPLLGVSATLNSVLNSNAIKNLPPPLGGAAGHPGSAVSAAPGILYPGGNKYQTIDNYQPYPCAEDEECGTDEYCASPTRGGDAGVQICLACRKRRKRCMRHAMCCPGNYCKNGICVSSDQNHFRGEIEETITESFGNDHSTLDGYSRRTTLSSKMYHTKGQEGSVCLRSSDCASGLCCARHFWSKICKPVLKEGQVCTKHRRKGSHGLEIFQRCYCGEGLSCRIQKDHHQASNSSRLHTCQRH
# [20] = test system: Inhibin beta A chain (activin A); assay: INHBA (activin A) binders on microarrays, primary screen, biochemical, small-molecule microarray, 635 nm fluorescence scan (AID 1107); settings: small-molecule microarray binding, higher = more signal;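 also: mouse activin A protein probed at 4.33 µg/mL on printed slides; score merges bound-protein fluorescence near 667 nm with spot signal-to-noise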
SMILES,composite z-score [1],z-score [2],z-score [3],z-score [4],composite z-score [5],z-score [6],composite z-score [7],composite z-score [8],composite z-score [9],composite z-score [10],composite z-score [11],composite z-score [12],composite z-score [13],z-score [14],composite z-score [15],composite z-score [16],composite z-score [17],composite z-score [18],composite z-score [19],composite z-score [20]
CCCCCCCCCCC(O)C1C=CC2C(=O)N(c3ccccc3)C(=O)C2N1Nc1ccc(C#N)cc1 (stereo not given),1.37,0.614 (inactive),0.53 (inactive),2.57 (inactive),3.36,-0.983 (inactive),0.12,0.0931,1.09,0.0288,0.905,0.44,1.09,1.08 (inactive),1.06,1.02,0.17,0.788,-0.517,1.02
O=C(NCCN1CCOCC1)[C@@H]1c2ccccc2C(=O)N(C2Cc3ccccc3C2)[C@H]1c1ccc(CO)cc1,0.925,-2.95 (inactive),-0.534 (inactive),-0.979 (inactive),3.2,1.78 (inactive),-0.0145,-0.398,0.123,-0.214,0.909,0.0974,0.852,-1.38 (inactive),-0.223,1.05,-0.812,-0.414,-0.666,-0.363
O=C1NC(=O)C2C1C=CC(C(O)c1ccco1)N2Nc1ccc(Cl)cc1Cl (stereo not given),0.232,-25.2 (active),-1.67 (inactive),-0.647 (inactive),1.72,-1.49 (inactive),-0.103,0.223,0.417,-0.0362,0.029,0.549,0.609,0.545 (inactive),-0.0176,0.109,-0.301,0.799,-0.0083,1.39
CCCC[C@@H](O)C1=C(COC)C[C@H]2C(=O)N(Cc3ccccc3)C(=O)[C@H]2[C@H]1CO,0.831,0.332 (inactive),-0.677 (inactive),0.719 (inactive),0.113,0.649 (inactive),-0.241,1.18,0.788,-0.113,0.516,-0.449,-0.815,0.296 (inactive),0.822,0.464,0.26,1,0.972,0.44
CC(C)(C)OC(=O)COc1cccc(C(=O)CCN2CCOCC2)c1,1.34,-0.728 (inactive),-19.8 (active),-2.13 (inactive),0.557,0.328 (inactive),-0.126,-0.0786,-0.529,-0.0815,0.213,0.684,0.929,0.849 (inactive),-0.189,0.136,-0.67,-0.272,-0.285,1.54
C=CCOC(=O)[C@@H]1[C@H]2C(=O)O[C@H](c3ccccc3)[C@H](c3ccccc3)N2[C@H](c2ccc(OCCOC(=O)[C@@H]3C[C@@H]4C(=O)N[C@@H](CCCC[N+](C)(C)C)C(=O)N4[C@@H]3c3ccc(O)cc3)cc2)[C@@]12C(=O)Nc1ccc(I)cc12,1.53,0.954 (inactive),-1.48 (inactive),1.02 (inactive),2.21,-0.0235 (inactive),-0.103,0.989,1.07,-0.0006,0.822,-0.178,-0.18,0.527 (inactive),1.18,1.24,0.49,1.41,0.776,0.192
COCCOC(=O)N1C(=O)[C@@]2(c3ccccc31)[C@H](c1ccc(O)cc1)N1[C@H](c3ccccc3)[C@H](c3ccccc3)OC(=O)[C@H]1[C@@H]2C(=O)N1CCN(c2ncccn2)CC1,1.55,0.42 (inactive),1.17 (inactive),1.84 (inactive),2.78,1.05 (inactive),0.0669,1.13,0.855,0.0334,1.45,0.0484,0.419,-0.225 (inactive),1.04,1.11,0.194,0.466,0.259,0.922
C=CCC(OC(C)=O)[C@@H]1[C@@H](N(Cc2ccc(-c3cccc(C(F)(F)F)c3)o2)C(=O)c2ccc(-c3ccccc3)cc2)c2cc(OCCCO)ccc2N1C(=O)Cc1ccc2ccccc2c1 (stereo not given in full),-0.457,0.955 (inactive),0.863 (inactive),1.09 (inactive),0.512,-0.898 (inactive),-0.0928,-0.214,-0.3,-0.235,-0.417,-0.155,0.532,-0.435 (inactive),-0.186,-1.22,-0.782,-0.116,-0.403,0.841
CC(=O)N1CC2(CC2)CC1c1ccccc1 (stereo not given),0.594,-0.999 (inactive),0.661 (inactive),0.218 (inactive),1.19,0.0425 (inactive),0.0423,0.423,0.251,0.0986,-0.295,0.234,-0.0067,0.665 (inactive),0.281,0.152,0.461,-0.154,-0.0538,0.791
CC1=C2[C@@H](CCc3ccccc3)OB(O)C[C@@H]2[C@@H]2C(=O)N(Cc3ccccc3)C(=O)[C@@H]2C1,0.433,-0.763 (inactive),-2.47 (inactive),-0.993 (inactive),1.24,-0.116 (inactive),-0.116,0.694,0.57,-0.0381,0.294,-0.155,-0.395,0.81 (inactive),0.631,0.717,0.427,0.746,0.405,0.654

# From PubChem BioAssay
